Test results published in the supplement of paper PMC10849652.
The full data set covers some 7,900 targets. This sample favours those with a hit. About 0.6% of all pairs of compound and target were hits.

Compound: O=C1NC(=O)C(c2cnc3ccccn23)=C1c1cn2c3c(cc(F)cc13)CN(C(=O)N1CCCCC1)CC2
Test: log2 fold change, soluble protein after heating vs DMSO (PISA); higher = thermal stabilisation; K562 cells, 10 uM, 30 min; active = over 0.2 and 3.5 SD of the protein, either way, in both replicates (recomputed)
Procedure, shortened: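 For each measurement, 10 μM compound was applied for 30 min to K562 cells at 2×10^6 cells/mL. Aliquots were heated for 3 min across 48°C-58°C, pooled, and extracted in PBS with 0.5% NP-40 at 4°C; the supernatant after 21,000xg for 90 min was soluble protein. This was quantified by TMTpro 16plex LC-MS/MS with channel sums equalised, and thermal stability was reported relative to control samples from duplicates, on a log2 fold-change scale.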

Sequence of UniProt P15056 (P15056 whole entry, looked up): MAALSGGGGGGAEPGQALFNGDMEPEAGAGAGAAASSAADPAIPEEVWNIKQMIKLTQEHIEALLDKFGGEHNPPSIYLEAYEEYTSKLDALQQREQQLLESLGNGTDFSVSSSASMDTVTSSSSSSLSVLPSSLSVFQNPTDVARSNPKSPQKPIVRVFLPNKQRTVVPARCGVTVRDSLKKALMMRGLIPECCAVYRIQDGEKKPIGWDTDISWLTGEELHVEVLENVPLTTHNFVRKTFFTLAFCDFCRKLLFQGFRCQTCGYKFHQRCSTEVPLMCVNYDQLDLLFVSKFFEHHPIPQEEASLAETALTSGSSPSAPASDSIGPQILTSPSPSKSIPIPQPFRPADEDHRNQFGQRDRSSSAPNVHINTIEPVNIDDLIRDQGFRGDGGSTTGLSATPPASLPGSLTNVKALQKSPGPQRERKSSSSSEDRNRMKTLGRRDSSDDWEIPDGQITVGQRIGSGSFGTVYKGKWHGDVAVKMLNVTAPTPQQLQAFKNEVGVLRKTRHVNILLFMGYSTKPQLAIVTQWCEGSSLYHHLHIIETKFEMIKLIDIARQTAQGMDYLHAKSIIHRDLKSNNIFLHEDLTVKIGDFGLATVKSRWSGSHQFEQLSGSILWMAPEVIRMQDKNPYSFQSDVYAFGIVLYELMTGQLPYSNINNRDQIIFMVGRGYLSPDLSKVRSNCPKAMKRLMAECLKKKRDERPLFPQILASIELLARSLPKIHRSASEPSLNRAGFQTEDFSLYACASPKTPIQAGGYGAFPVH
Sequence of UniProt P35611 (P35611 whole entry, looked up): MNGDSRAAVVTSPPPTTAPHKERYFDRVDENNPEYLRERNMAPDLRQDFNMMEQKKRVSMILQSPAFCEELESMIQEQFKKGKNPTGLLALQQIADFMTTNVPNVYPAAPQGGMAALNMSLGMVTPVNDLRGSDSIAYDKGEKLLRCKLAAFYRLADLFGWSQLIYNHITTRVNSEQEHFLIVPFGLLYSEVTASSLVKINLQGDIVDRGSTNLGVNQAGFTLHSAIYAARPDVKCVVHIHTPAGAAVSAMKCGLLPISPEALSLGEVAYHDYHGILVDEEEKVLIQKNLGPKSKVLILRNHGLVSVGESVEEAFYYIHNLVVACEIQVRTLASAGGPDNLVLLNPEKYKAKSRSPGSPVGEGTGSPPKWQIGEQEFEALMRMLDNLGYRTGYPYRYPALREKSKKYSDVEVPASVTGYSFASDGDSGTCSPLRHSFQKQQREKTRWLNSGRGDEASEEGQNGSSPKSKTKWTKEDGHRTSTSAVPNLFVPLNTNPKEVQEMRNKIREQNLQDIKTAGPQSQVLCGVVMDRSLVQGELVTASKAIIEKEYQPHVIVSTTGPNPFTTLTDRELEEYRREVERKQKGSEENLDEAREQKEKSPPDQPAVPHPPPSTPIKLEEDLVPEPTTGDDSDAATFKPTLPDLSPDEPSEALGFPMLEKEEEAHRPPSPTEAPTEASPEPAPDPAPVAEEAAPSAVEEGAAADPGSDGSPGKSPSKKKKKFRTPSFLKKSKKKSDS
Sequence of UniProt P42331 (P42331 whole entry, looked up): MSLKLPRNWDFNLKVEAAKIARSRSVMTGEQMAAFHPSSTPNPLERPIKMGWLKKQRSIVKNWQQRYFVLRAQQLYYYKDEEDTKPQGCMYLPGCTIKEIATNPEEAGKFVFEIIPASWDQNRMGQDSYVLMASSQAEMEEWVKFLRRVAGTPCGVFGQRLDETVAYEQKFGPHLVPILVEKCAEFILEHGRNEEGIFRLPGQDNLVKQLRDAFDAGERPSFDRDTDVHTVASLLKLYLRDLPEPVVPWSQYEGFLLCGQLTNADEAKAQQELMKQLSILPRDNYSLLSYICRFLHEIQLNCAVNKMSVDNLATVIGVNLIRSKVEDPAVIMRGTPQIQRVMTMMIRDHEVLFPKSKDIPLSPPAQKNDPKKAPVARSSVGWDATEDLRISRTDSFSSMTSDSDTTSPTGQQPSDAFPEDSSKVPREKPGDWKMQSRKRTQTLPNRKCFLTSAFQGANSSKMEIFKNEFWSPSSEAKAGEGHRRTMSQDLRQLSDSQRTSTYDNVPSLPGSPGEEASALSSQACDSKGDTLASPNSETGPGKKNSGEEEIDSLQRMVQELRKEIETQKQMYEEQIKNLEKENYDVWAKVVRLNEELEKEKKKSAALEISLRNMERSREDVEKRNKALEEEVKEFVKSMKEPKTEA
Sequence of UniProt Q99758 (Q99758 whole entry, looked up): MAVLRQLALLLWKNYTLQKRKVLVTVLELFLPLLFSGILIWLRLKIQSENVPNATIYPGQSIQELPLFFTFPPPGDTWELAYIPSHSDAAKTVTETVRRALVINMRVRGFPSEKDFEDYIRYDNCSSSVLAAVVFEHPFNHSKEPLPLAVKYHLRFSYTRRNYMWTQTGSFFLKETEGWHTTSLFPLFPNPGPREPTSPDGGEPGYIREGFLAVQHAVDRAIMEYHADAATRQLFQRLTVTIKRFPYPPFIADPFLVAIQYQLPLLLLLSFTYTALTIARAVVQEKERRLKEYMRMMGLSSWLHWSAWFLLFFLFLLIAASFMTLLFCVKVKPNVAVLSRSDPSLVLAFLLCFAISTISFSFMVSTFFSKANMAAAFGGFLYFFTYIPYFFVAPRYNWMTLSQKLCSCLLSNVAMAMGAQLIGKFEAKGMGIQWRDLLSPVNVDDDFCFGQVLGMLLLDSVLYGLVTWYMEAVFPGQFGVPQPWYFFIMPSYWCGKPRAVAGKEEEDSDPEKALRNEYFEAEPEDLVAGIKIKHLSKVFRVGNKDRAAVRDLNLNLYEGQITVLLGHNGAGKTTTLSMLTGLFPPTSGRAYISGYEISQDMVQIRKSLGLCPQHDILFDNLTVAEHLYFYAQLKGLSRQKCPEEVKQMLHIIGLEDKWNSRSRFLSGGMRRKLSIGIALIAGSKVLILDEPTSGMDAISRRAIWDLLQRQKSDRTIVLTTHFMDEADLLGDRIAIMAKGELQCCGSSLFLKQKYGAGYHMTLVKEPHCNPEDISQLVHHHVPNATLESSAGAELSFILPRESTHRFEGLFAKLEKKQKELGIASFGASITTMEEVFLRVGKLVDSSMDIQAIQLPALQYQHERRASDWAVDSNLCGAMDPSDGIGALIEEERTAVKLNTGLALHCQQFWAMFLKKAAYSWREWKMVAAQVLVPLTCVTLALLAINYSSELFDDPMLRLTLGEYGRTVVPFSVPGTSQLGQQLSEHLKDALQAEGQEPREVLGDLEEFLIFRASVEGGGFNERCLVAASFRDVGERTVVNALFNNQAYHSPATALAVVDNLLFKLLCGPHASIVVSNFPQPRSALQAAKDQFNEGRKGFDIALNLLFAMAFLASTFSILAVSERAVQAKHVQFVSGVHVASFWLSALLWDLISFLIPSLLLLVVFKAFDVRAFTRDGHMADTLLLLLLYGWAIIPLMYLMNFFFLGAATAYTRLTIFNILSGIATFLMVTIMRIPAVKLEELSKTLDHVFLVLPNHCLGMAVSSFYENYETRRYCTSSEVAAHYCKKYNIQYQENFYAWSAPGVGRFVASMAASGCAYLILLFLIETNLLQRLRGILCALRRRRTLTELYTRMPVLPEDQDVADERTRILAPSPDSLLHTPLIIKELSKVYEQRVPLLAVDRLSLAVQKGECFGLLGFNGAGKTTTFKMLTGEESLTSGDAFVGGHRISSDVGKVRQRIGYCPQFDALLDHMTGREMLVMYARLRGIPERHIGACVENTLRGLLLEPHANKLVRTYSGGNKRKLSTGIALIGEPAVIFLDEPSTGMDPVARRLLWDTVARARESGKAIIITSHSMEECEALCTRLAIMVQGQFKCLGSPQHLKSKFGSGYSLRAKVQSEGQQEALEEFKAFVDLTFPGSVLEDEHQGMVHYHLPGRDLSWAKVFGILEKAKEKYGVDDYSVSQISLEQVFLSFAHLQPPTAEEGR
Sequence of UniProt Q9UKU0 (Q9UKU0 whole entry, looked up): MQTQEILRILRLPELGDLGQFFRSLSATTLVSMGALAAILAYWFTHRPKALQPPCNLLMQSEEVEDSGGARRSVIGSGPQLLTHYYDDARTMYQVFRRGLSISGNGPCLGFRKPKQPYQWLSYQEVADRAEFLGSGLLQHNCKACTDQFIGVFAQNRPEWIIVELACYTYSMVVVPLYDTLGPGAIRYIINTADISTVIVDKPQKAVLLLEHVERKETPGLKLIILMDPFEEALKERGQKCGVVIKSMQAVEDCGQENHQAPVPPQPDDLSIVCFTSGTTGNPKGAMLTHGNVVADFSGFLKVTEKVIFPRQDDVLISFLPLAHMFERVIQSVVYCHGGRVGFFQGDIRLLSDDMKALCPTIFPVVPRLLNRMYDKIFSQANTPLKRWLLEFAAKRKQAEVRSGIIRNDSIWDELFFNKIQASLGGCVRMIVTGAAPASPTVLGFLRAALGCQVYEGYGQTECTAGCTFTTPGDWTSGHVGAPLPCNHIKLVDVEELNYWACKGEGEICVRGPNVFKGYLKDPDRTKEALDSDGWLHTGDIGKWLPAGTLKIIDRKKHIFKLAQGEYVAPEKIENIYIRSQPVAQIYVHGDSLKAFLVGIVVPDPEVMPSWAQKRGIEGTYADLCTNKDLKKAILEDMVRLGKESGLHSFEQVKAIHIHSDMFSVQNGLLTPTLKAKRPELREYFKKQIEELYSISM
Sequence of UniProt P55008 (P55008 whole entry, looked up): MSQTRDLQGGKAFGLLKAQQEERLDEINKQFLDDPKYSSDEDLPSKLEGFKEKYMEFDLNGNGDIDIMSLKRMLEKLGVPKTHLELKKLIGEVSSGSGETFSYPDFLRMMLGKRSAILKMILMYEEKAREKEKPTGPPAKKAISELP
Sequence of UniProt P54922 (P54922 whole entry, looked up): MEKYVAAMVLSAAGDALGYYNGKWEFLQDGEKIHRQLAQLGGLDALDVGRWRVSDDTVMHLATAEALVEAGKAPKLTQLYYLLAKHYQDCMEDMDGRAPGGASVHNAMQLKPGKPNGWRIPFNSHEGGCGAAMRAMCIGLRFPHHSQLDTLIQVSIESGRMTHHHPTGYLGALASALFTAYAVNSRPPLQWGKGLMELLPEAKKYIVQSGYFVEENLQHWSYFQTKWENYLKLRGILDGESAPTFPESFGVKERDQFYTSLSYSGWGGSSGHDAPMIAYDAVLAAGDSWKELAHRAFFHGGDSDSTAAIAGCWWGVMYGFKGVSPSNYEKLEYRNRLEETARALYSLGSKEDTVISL

log2 fold change, inactive:
BRMS1 (UniProt Q9HCU9) -0.033
ADD1 isoform 4 (UniProt P35611) 0.027
ACSL6 isoform 1 (UniProt Q9UKU0) -0.421
BRD8 isoform 2 (UniProt Q9H0E9) 0.102
ABCA4 (UniProt P78363) -0.041
ARHGAP25 isoform 4 (UniProt P42331) 0.021
BRIP1 (UniProt Q9BX63) -0.07
BSCL2 isoform 4 (UniProt Q96G97) 0.033
AGAP3 isoform 4 (UniProt Q96P47) 0.127
ALDH2 isoform 2 (UniProt P05091) 0.051
ARFIP1 isoform 2 (UniProt P53367) -0.062
ABHD11 (UniProt Q8NFV4) -0.159
AASDH (UniProt Q4L235) -0.064
ARRDC1 (UniProt Q8N5I2) -0.008
AIF1 (UniProt P55008) 0.068
ADAM15 (UniProt Q13444) 0.031
BRAF (UniProt P15056) -0.007
ABCA3 (UniProt Q99758) 0.134
ALG14 (UniProt Q96F25) 0.061
ADPRH (UniProt P54922) -0.104
